Bioassay records deposited in PubChem BioAssay by National Center for Advancing Translational Sciences (NCATS).
Cycloheximide cs – counter-screen for Shiga toxin inhibitors: cycloheximide protein synthesis inhibition | cell reporter, cycloheximide protein synthesis inhibition counterscreen | actives 12% (n = 300,000) | AID 2314 | max response, %; in the data active = max response mostly above about 13%, no sharp cut-off; inactive = mostly below about 14%; note: read at 38.3 µM for the half of the compounds with a filed dose; 0% is about no effect
Shiga inhibitor – blocks Shiga toxin action in Vero cells; actives 9.2% (n = 290,000); AID 2315; Vero cells, Shiga toxin protein synthesis inhibition reporter; inhibition, % at 38.7 µM; in the data active = inhibition mostly above about 28%, no sharp cut-off; inactive = mostly below about 43%; note: 0% is about no effect
NS1 function inh – inhibitors of influenza NS1 protein function; actives 0.4% (n = 270,000); Potency, µM (doses to about 46.1 µM), for inactives: at the top dose activity, positive = more growth; AID 2326; calls by dose curve; note: potency is the fitted concentration of half-maximal effect; actives are rising curves; nearly all actives have a fitted effect of over 50% in size
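In this qHTS, NS1 from influenza A is expressed in budding yeast, where it slows growth. Cells are switched from glucose to 2% galactose medium (pH 6.0, -URA), treated with compound, and growth recovery is read at OD600.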
Pf growth 96h – P. falciparum growth inhibition at 96 hours; AID 504834; Potency, µM (doses to about 28.7 µM), for inactives: at the highest dose activity change, negative = inhibition, hits mostly inhibitors; P. falciparum luciferase reporter growth, 96 h; actives 6.9% (n = 320,000); note: potency is the fitted concentration of half-maximal effect; % is set by controls: 0 for no effect and ±100 for the full control effect
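Readout is luminescence from an integrated firefly luciferase in P. falciparum. Red cells, 2% hematocrit and 0.05% parasitemia final, were cultured with compound through two parasite generations (96 hours) at 37 C, 5% CO2.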
Giardia FBPA inh – Giardia lamblia aldolase inhibition | Potency, µM (highest dose often 59.6 µM), for the others: at the highest dose activity, negative = inhibition, most hits filed as inhibitors | A8B2U2 | purified Giardia FBPA | actives 0.71% (n = 290,000); note: potency is the fitted concentration of half-maximal effect; % is set by controls: 0 for no effect and ±100 for the full control effect; nearly all actives have a fitted effect of over 55% in size
Target sequence (A8B2U2 whole entry, looked up): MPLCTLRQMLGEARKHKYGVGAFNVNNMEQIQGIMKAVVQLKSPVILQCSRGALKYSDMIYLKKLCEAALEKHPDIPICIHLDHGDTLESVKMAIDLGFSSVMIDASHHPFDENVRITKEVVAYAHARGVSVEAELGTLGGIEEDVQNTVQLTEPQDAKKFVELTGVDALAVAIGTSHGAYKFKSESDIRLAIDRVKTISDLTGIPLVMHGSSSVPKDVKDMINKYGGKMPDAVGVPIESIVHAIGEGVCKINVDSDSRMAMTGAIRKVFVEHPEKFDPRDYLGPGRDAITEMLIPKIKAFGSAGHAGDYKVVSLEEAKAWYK
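40 nM FBPA preincubated 10 min at RT with compound (up to 57.5 uM final), then substrate plus GAPDH/TPI/NAD/arsenate coupling and diaphorase/resazurin added. Fluorescence read after 20 min at RT, 525/598 nm.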
Pf growth 48h – P. falciparum growth inhibition at 48 hours (one generation); P. falciparum luciferase growth in erythrocytes, 48 h; Potency, µM (titrated, usually from 28.7 µM), inactives show top-dose activity change, negative = inhibition, hits mostly inhibitors; actives 5.9% (n = 310,000); AID 504832; note: potency is the fitted concentration of half-maximal effect; % is set by controls: 0 for no effect and ±100 for the full control effect
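Read-out is firefly luciferase luminescence from an integrated reporter in P. falciparum, so falling signal marks reduced parasite growth. Infected erythrocytes were at 2% hematocrit and 0.1% parasitemia (final) in Albumax-supplemented RPMI 1640.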
Numbers without * were called inactive; i = inactive; u = inconclusive; x = no result shown; [ ] = dose if it differs, or a comment. An excerpt weighted towards active compounds, which were near 21% of everything screened. Unless noted, calls come from the whole dose curve; as a rule, active = well fitted curve in the direction sought with a large enough effect; inconclusive = small, poorly fitted or top-dose-only effect, or another doubt; inactive = no such curve, though single readings can be large; an effect the other way counts as inactive or inconclusive.

SMILES | Cycloheximide cs | Shiga inhibitor | NS1 function inh | Pf growth 96h | Giardia FBPA inh | Pf growth 48h
Cc1c2c(c(O)c3c(O)cccc13)C(=O)O[C@H]2C1C(N(C)C)C(O)=C(C(N)=O)C(=O)[C@H]1O (stereo partly specified) | -9 | 11 | x | x | 10µM* | x
COc1ccc(-c2csc(Nc3ccccn3)n2)cc1OC | 37* | 67* | -4% | u | -10% | 148%
COCCCNC(=O)c1ccc(NS(C)(=O)=O)cc1 | 10 | -4 | 6% | x | -2% | 12%
O=C(O)c1cc(N/N=C/c2ccc(OCc3ccccc3)cc2)ccc1Cl | 72* | 149* | x | 247%[5.75 µM] | 9% | 353%
CC(C)(C)NS(=O)(=O)c1ccc(CCC(=O)NCc2ccccn2)cc1 | 0 | -2 | 15% | 48% | 14% | -24%
CN(C)C(=O)N1CCCC(C(=O)NCCc2ccccc2)C1 (stereo unspecified) | 26* | 95* | -51% | 46% | 3% | 102%
O=C(COC(=O)COc1cccc2ccccc12)NCC(F)(F)F | 1 | 4 | x | 18% | -5% | -11%
CCOc1ccccc1NC(=O)c1csc(C)c1C | 11 | 33 | -38% | 17% | -6% | 28%
CCCCc1cc2c(cn1)=C(OC(=O)CCC(=O)OC)C(C)(OC(=O)CC)C(=O)C=2 (stereo unspecified) | x | x | x | x | 0%[12.9 µM] | x
CCC(C)C(NC(N)=O)C(=O)Nc1ccc(OCc2ccccc2)cc1 (stereo unspecified) | 22* | 26* | -10% | 88% | 9% | 7%
Cc1ccc2nc(Cc3ccc(N)cc3)oc2c1 | 28* | 62* | 7% | 5% | 0% | 0%
COc1cccc2cc(-c3ccnc(N)n3)oc12 | 33* | 107* | 7% | 476% | 0% | 15%
COCCNC(=S)N/N=C(\C)c1ccc(O)cc1 | 2 | -3 | -5% | 37% | -27% | 29%
Oc1ccc(-c2csc(Nc3ccccn3)n2)cc1 | 43* | 122* | -42% | u | -8% | 180%
CCOc1ccc(NC(=O)c2ccc(CSc3nnc(C)s3)cc2)cc1 | 14 | -4 | 4% | u | 5% | -4%
COc1ccc(S(=O)(=O)NNC(=S)NCCc2ccccc2)c(OC)c1 | -2 | -7 | -2% | u | x | 20%
CC(C)Oc1ccc(C2CC(=O)N(c3cccc(Br)c3)C2=O)cc1 (stereo unspecified) | 3 | 18 | -2% | 22% | 2% | 5%
Cc1nn(C(=O)CNC(=O)c2ccccc2)c(C)c1C | 38* | 47 | x | u | 7% | 46%
C#CCOCCOCCOCCNc1nc(N2CCN(C(=O)Cn3cc(CCCCN)nn3)CC2)nc(N2CCN(C(=O)Cn3cc(CCCN=C(N)N)nn3)CC2)n1 | x | x | x | 0.83µM* | x | u
Clc1ccc(-c2nnc(N3CCCC3)nn2)cc1 | 34* | 145* | -34% | 0.59µM* | 0% | 0.37µM*
CC(C)(C)OC(=O)N1CCC(c2c(C(=O)NCC3CCN(C4CCCC4)C3)cnn2-c2ccccc2)CC1 (stereo unspecified) | -4 | 1 | 17% | 8% | -27% | 3.7µM*
CCOC(=O)Oc1ccc2oc(=O)cc(C)c2c1 | 11 | 20 | -4% | 244% | -3% | 58%
N=c1c(C(=O)NC2CCCCC2)cc2c(=O)n3ccccc3nc2n1CC1CCCO1 (stereo unspecified) | -3 | 8 | 2% | u | x | u
NC(=O)c1sc2nc(-c3cccs3)ccc2c1N | 49* | 64* | 1% | 108% | 8% | 86%
CCOc1ccc(N(C)S(=O)(=O)c2ccc(C)c(C(=O)Nc3nnc(C4CC4)s3)c2)cc1 | x | x | x | u | x | 4.1µM*
SMILES | Cycloheximide cs | Shiga inhibitor | NS1 function inh | Pf growth 96h | Giardia FBPA inh | Pf growth 48h
Cn1cc(Br)c(-c2cccc(NC(=O)CCCC(=O)O)c2)n1 | 1 | 8 | 7% | -23% | 19% | u
COc1cc2c(C#N)c(N3CCN(C)CC3)nc(N)c2c(N)n1 | 2 | -9 | -7% | x | -22% | 15%
C[C@]12CCC(=O)C=C1CC[C@H]1[C@@H]3CC[C@](O)(C(=O)CO)[C@@]3(C)C[C@H](O)[C@@]12F | x | x | x | u | x | -12%
Nc1ccccc1SCC(=O)Nc1nccs1 | 4 | 10 | 0% | 5% | -8% | 30%
N[C@@H](CSc1nc2ccccn2c1[N+](=O)[O-])C(=O)O | x | x | 19% | x | x | x
Nc1ccc(S(=O)(=O)N2CCCC2)cc1Cl | 2 | -15 | 0% | 8% | -5% | -9%
